# Data from PubChem BioAssay AID651947 (Broad Institute, 2012).
# Potency and affinity values are given separately. Records with an inconclusive call do not appear. A number with no mark means an inactive call.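 Rule for the calls: active = luminescence drop in HepG2 cells whose fitted half-effect dose is at most twice the top valid dose; inconclusive = flat curve with 30 to 70% signal loss, or unreliable fit; inactive = the rest.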
# Test: cytotoxicity in HepG2 cells, dose response, cytotoxicity control, cell-based, plate reader, dry powder (AID 651947)
# Details: HepG2 viability, ATP luminescence (CellTiter-Glo), 48 h, hits give low values
compound,measurement,setting,value
CS(=O)(=O)c1ccccc1-c1nnc(SCc2ccccc2)o1,max activity,at 26 µM unless noted,22.6% [at 3 µM]
c1ccc(CCc2nnc(-c3ccccc3)o2)cc1,max activity,at 26 µM unless noted,27.6%
FC(F)(F)CNCCSc1nnc(-c2ccccc2)o1,max activity,at 26 µM unless noted,-10% [at 12 µM]
c1ccc(CSc2nnc(-c3ccc(-c4ccccc4)cc3)o2)cc1,max activity,at 26 µM unless noted,15.5%
Clc1ccc(-c2nnc(SCc3cn(-c4ccccc4)nn3)o2)cc1,max activity,at 26 µM unless noted,-13% [at 3 µM]
c1ccc(CSc2nnc(C3CCCCC3)o2)cc1,max activity,at 26 µM unless noted,16.5% [at 3 µM]
CCSc1nnc(-c2ccccc2)o1,max activity,at 26 µM unless noted,23.2% [at 12 µM]
Fc1ccc(Cn2cc(CSc3nnc(C4CCC4)o3)nn2)cc1,max activity,at 26 µM unless noted,-41.8% [at 0.38 µM]
COc1ccccc1-c1nnc(SCc2ccccn2)o1,max activity,at 26 µM unless noted,-21.6%
COc1ccccc1CSc1nnc(-c2ccccc2)o1,max activity,at 26 µM unless noted,-56.1% [at 6 µM]
COCCOCCSc1nnc(-c2ccccc2)o1,max activity,at 26 µM unless noted,-8.39% [at 1.6 µM]
c1ccc(-c2nnc(SCCC3OCCCO3)o2)cc1,max activity,at 26 µM unless noted,12.9% [at 0.8 µM]
Brc1cccc(-c2nnc(SCc3ccccn3)o2)c1,max activity,at 26 µM unless noted,-18% [at 1.6 µM]
CS(=O)(=O)c1ccc(-c2nnc(SCc3ccccc3)o2)cc1,max activity,at 26 µM unless noted,-40.3%
O=C(Cc1ccccc1)C(C(=O)c1nnc(-c2ccccc2)o1)c1ccccc1 (configuration not stated),max activity,at 26 µM unless noted,-29.7%
COc1ccc(-c2nnc(SCc3ccccn3)o2)cc1,max activity,at 26 µM unless noted,-23.2% [at 1.6 µM]
CSc1nnc(-c2ccccc2)o1,max activity,at 26 µM unless noted,-44.9% [at 60 µM]
FC(F)(F)Oc1ccccc1-c1nnc(SCc2ccccc2)o1,max activity,at 26 µM unless noted,-9.41% [at 6 µM]
COc1cccc(-c2nnc(SCc3ccccn3)o2)c1,max activity,at 26 µM unless noted,26.5% [at 1.6 µM]
N#Cc1ccc(-c2nnc(SCc3ccccc3)o2)cc1,max activity,at 26 µM unless noted,15.9% [at 1.6 µM]
FC(F)(F)Oc1cccc(CSc2nnc(-c3ccccc3)o2)c1,max activity,at 26 µM unless noted,19.6% [at 0.38 µM]
c1ccc(-c2nnc(SCc3ccccn3)o2)cc1,max activity,at 26 µM unless noted,18.8%
N#Cc1ccccc1CSc1nnc(-c2ccccc2)o1,max activity,at 26 µM unless noted,22.9% [at 3 µM]
c1ccc(CSc2nnc(-c3cccnc3)o2)nc1,max activity,at 26 µM unless noted,-43.9%
c1ccc(CSc2ncc(-c3ccccc3)o2)cc1,max activity,at 26 µM unless noted,-32.2% [at 0.195 µM]
c1ccc(CSc2nnc(-c3ccncc3)o2)cc1,max activity,at 26 µM unless noted,-43.6% [at 0.38 µM]
FC(F)(F)c1ccc(-c2nnc(SCc3ccccc3)o2)cc1,max activity,at 26 µM unless noted,17.4% [at 3 µM]
Fc1ccc(-c2nnc(SCc3ccccn3)o2)cc1,max activity,at 26 µM unless noted,-30.7% [at 1.6 µM]
c1ccc(CSc2nnc(-c3cnco3)o2)cc1,max activity,at 26 µM unless noted,-31.7% [at 12 µM]
c1ccc(-c2nnc(SCC3CC3)o2)cc1,max activity,at 26 µM unless noted,18.8% [at 0.38 µM]
Fc1ccc(-c2nnc(SCc3cn(-c4ccccc4)nn3)o2)cc1,max activity,at 26 µM unless noted,-8.15%
FC(F)(F)Oc1cccc(-c2nnc(SCc3ccccc3)o2)c1,max activity,at 26 µM unless noted,-17.6% [at 0.195 µM]
c1ccc(CSc2nnc(-c3cccs3)o2)cc1,max activity,at 26 µM unless noted,-27.2% [at 12 µM]
Fc1cccc(CSc2nnc(-c3ccccc3)o2)c1,max activity,at 26 µM unless noted,-9.21% [at 12 µM]
c1ccc(-c2nnc(SC3CCCCC3)o2)cc1,max activity,at 26 µM unless noted,-38.4%
N#Cc1ccc(CSc2nnc(-c3ccccc3)o2)cc1,max activity,at 26 µM unless noted,-47.6% [at 3 µM]
c1ccc(CNc2nnc(-c3ccccc3)o2)cc1,max activity,at 26 µM unless noted,25.5% [at 0.195 µM]
c1ccc(CCc2nnc(SCc3ccccc3)o2)cc1,max activity,at 26 µM unless noted,22.3% [at 3 µM]
c1ccc(CSc2nnc(C3CCCC3)o2)cc1,max activity,at 26 µM unless noted,-59.1% [at 6 µM]
COc1cccc(CSc2nnc(-c3ccccc3)o2)c1,max activity,at 26 µM unless noted,25.7%
COc1cccc(-c2nnc(SCc3ccccc3)o2)c1,max activity,at 26 µM unless noted,22.1% [at 12 µM]
Cc1cccc(-c2nnc(SCc3ccccc3)o2)c1,max activity,at 26 µM unless noted,-20.2% [at 0.38 µM]
O=S(Cc1cn(-c2ccccc2)nn1)c1nnc(-c2ccc(Cl)cc2)o1 (configuration not stated),max activity,at 26 µM unless noted,-41.8% [at 12 µM]
Cc1cccc(CSc2nnc(-c3ccccc3)o2)c1,max activity,at 26 µM unless noted,-51.5% [at 0.195 µM]
Fc1ccc(Cn2cc(CSc3nnc(C4CCCC4)o3)nn2)cc1,max activity,at 26 µM unless noted,-18.5% [at 6 µM]
O=S(Cc1ccccc1)c1nnc(-c2ccccc2)o1 (configuration not stated),max activity,at 26 µM unless noted,-53.1%
c1ccc(-c2nnc(SCCN3CCOCC3)o2)cc1,max activity,at 26 µM unless noted,-7.63% [at 0.38 µM]
FC1(F)CN(CCSc2nnc(-c3ccccc3)o2)C1,max activity,at 26 µM unless noted,-36.2% [at 0.8 µM]
Clc1cccc(CSc2nnc(-c3ccccc3)o2)c1,max activity,at 26 µM unless noted,-32.2% [at 0.195 µM]
Cc1ccc(-c2nnc(SCc3ccccc3)o2)cc1,max activity,at 26 µM unless noted,15.2% [at 3 µM]
O=S(=O)(Cc1ccccc1)c1nnc(-c2ccccc2)o1,max activity,at 26 µM unless noted,-24.8%
Cc1cccc(CSc2nnc(-c3ccc(Cl)cc3)o2)n1,max activity,at 26 µM unless noted,26% [at 0.38 µM]
CS(=O)(=O)c1ccccc1CSc1nnc(-c2ccccc2)o1,max activity,at 26 µM unless noted,-12.5% [at 12 µM]
c1ccc(-c2nnc(SCc3cccnc3)o2)cc1,max activity,at 26 µM unless noted,17.3%
CS(=O)(=O)c1cccc(-c2nnc(SCc3ccccc3)o2)c1,max activity,at 26 µM unless noted,26.3% [at 0.8 µM]
Fc1cccc(-c2nnc(SCc3ccccn3)o2)c1,max activity,at 26 µM unless noted,26.1% [at 12 µM]
O=C(Cc1ccccc1)c1nnc(-c2ccccc2)o1,max activity,at 26 µM unless noted,-24.7% [at 0.8 µM]
c1ccc(-c2ccc(CSc3nnc(-c4ccccc4)o3)cc2)cc1,max activity,at 26 µM unless noted,-30.5% [at 0.38 µM]
c1ccc(CSc2nnc(-c3cc4ccccc4o3)o2)cc1,max activity,at 26 µM unless noted,34.2% [at 6 µM]
c1ccc(-n2cc(CSc3nnc(C4CCC4)o3)nn2)cc1,max activity,at 26 µM unless noted,-30.4% [at 12 µM]
c1ccc(CNCCSc2nnc(-c3ccccc3)o2)cc1,max activity,at 26 µM unless noted,-50.5% [at 1.6 µM]
FC(F)(F)Oc1ccc(-c2nnc(SCc3ccccc3)o2)cc1,max activity,at 26 µM unless noted,21.1% [at 12 µM]
c1ccc(-c2nnc(SCCN3CCCC3)o2)cc1,max activity,at 26 µM unless noted,-61.1% [at 0.8 µM]
Cc1nnc(SCc2ccccc2)o1,max activity,at 26 µM unless noted,-55.2% [at 0.195 µM]
CC(C)c1nnc(SCc2ccccc2)o1,max activity,at 26 µM unless noted,28.6% [at 0.38 µM]
c1ccc(-c2nnc(SCCN3CCN(c4ccccc4)CC3)o2)cc1,max activity,at 26 µM unless noted,-48.3% [at 12 µM]
FC(F)(F)c1ccccc1-c1nnc(SCc2ccccc2)o1,max activity,at 26 µM unless noted,15.6% [at 1.6 µM]
Fc1ccc(CSc2nnc(-c3ccc(Cl)cc3)o2)cc1,max activity,at 26 µM unless noted,-47.5% [at 12 µM]
Fc1ccc(CSc2nnc(-c3ccccc3)o2)cc1,max activity,at 0.38 µM,22%
same,max activity,at 12 µM,-25.4%
N#Cc1cccc(-c2nnc(SCc3ccccc3)o2)c1,max activity,at 26 µM unless noted,15.2%
Fc1ccccc1CSc1nnc(-c2ccccc2)o1,max activity,at 26 µM unless noted,-57.5%
